TMEM16A act: TMEM16A chloride channel activators or potentiators, primary screen, cell-based, HTS | 340,000 compounds, 0.3% hits | B-score at 10 µM | AID 623877, 2012 | HEK293 TMEM16A/YFP-H148Q/I152L, iodide quench fluorescence; hits give low values | Anoctamin-1 (Mus musculus), Q8BHY3;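 active = fluorescence-ratio B-score plate-corrected deviation score at least 3 library SD below zero, with starting fluorescence score within 5 deviations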;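 also: channel opened by trigger with iodide after compound preincubation; score built on the fluorescence ratio of max minus min over baseline; more negative score means more quench and so TMEM16A activation or potentiation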
ANO1 block: TMEM16A chloride channel inhibitors, primary screen, cell-based, HTS. AID 588511, 2011. Anoctamin-1 (Mus musculus), Q8BHY3. HEK293 TMEM16A/YFP iodide influx fluorescence, ionomycin. normalized B-score (activity score, 25-100; higher = stronger inhibition) at 10 µM. 310,000 compounds, 1.2% hits;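 active = ratio plate-corrected score three or more library SD toward inhibition, starting fluorescence score within five deviations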;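 also: score derived from kinetic fluorescence span divided by baseline fluorescence per well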
DNA FID counter: compounds displacing fluorescent DNA intercalator, primary screen, artefact control for HCV NS3 helicase inhibitor project, biochemical, FID fluorescence. DNA fluorescent intercalator displacement. inhibition, % at 7.9 µM. 290,000 compounds, 0.17% hits; in the data active = inhibition above about 37%;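 also: 0% = vehicle and 100% = reference compound; higher means more ethidium bromide displaced from hairpin DNA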
PP1 inh: PP1-alpha phosphatase inhibitors, primary screen, counter-screen for PP5 inhibitor project, biochemical, fluorescence, OMFP substrate, single point; Serine/threonine-protein phosphatase PP1-alpha catalytic subunit (Homo sapiens), P62136; purified PP1alpha; 320,000 compounds, 0.9% hits; inhibition, % at 6.7 µM;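 active = inhibition above the mean inhibition of all tested compounds plus 3 SD, computed separately for each screening campaign, cut at about 15% in these data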
PREPL inhibitor: PREPL enzyme inhibitors, primary screen, biochemical, fluorescence polarization; AID 2751, 2010; inhibition, % at 5.96 µM; recombinant PREPL, fluorescence polarization activity-based probe; Prolyl endopeptidase-like (Homo sapiens), Q4J6C6; 320,000 compounds, 0.68% hits; in the data active = inhibition above about 43%;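 also: 0% = enzyme with DMSO and 100% = wells lacking enzyme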
Target sequence (Q4J6C6 whole entry, looked up): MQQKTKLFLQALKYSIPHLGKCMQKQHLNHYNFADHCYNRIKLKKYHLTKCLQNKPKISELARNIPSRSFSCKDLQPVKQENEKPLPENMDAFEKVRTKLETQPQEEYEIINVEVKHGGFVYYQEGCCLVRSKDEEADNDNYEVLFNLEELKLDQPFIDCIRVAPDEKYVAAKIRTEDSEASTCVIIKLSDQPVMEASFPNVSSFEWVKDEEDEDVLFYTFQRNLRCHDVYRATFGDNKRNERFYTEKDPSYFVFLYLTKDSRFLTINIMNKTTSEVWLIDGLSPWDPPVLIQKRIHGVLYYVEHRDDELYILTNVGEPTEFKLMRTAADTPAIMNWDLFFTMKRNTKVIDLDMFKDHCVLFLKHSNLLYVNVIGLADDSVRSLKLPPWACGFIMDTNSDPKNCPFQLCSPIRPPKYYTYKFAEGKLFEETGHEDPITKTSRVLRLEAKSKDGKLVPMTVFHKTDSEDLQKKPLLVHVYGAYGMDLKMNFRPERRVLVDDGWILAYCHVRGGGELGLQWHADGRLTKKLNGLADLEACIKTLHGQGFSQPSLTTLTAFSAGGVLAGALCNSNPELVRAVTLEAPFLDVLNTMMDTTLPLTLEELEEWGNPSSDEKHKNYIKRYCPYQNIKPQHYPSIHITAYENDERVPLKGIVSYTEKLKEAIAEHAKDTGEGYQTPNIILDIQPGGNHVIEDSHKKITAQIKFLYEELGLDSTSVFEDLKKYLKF
PP5 inh: PP5 phosphatase inhibitors, primary screen, biochemical, fluorescence. inhibition, % at 6.7 µM. Serine/threonine-protein phosphatase 5 (Homo sapiens), P53041. AID 1987, 2009. 320,000 compounds, 0.18% hits. purified PP5c, OMFP substrate fluorescence;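 active = inhibition above the campaign's mean inhibition across all tested compounds plus 3 SD, cut at about 9.5% in these data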;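 also: 0% = DMSO only and 100% = 100 µM cantharidin control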
PP1 confirm: PP1 phosphatase inhibitors, confirmation, biochemical, fluorescence, OMFP substrate, triplicate; shares compounds with PP1 inh; purified PP1alpha; inhibition, % at 6.7 µM; 1,900 compounds, 52% hits; AID 2358, 2010;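 active = mean PP1 inhibition above a set limit taken from the earlier primary screen, cut at about 15% in these data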
PP5 counter: PP5 phosphatase inhibition by PP1 hits, confirmation, counter-screen for PP1 inhibitor project, biochemical, fluorescence, triplicate; AID 2360, 2010; 1,900 compounds, 4% hits; inhibition, % at 6.7 µM; purified PP5c, OMFP fluorescence; shares compounds with PP1 inh;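 active = mean PP5 inhibition over triplicate wells above about 9.5% taken from the earlier PP1 screen, limit read from the data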
An asterisk follows results filed as active; i = inactive; · = no result given. An excerpt weighted towards active compounds, which were near 2.7% of everything screened.

SMILES	TMEM16A act	ANO1 block	DNA FID counter	PP1 inh	PREPL inhibitor	PP5 inh	PP1 confirm	PP5 counter
COc1ccc(C(=O)N2CCN(CCCc3ccccc3)CC2)cc1OC	i	i	-15	-2	13	1	·	·
Cc1ccc(CNC(=O)c2ccc(N3CCC4(CC3)CC(c3ccccc3)=NO4)c(NC(=O)c3ccco3)c2)cc1	i	i	-26	20*	5	3	16*	-2
c1cc2c3c(cccc3c1)-c1cnccc1-2	i	·	·	·	·	·	·	·
O=C(CN1CCOCC1)NNC(=O)c1ccc(Cl)cc1	i	·	·	·	10	·	·	·
Cc1ccc(NC(=O)c2snc3ccc(Cl)cc23)cc1C	i	i	1	6	8	1	·	·
CSc1nsc(SCC(=O)Nc2nc3ccc(C)cc3s2)n1	i	i	2	26*	-4	0	19*	-5
CCNC(=S)N1CCCC(C(N)=O)C1 (stereo unspecified)	i	i	-4	-1	2	1	·	·
O=C(CCC1CCCCC1=O)c1ccccc1 (stereo unspecified)	i	i	-4	-1	0	4	·	·
NC(=O)COC(=O)c1c2c(nc3ccccc13)CCCC2	i	i	-1	-5	-10	-2	·	·
CCOc1cccc(C2C(C(=O)c3ccc(C)o3)=C(O)C(=O)N2Cc2ccncc2)c1 (stereo unspecified)	i	i	-30	5	1	-3	·	·
CCC(=O)Nc1cc(Cl)ccc1C(=O)O	i	i	-3	1	18	0	·	·
COc1ccc(Sc2nc(-c3ccccn3)ncc2OC)cc1	i	i	-19	57*	32	6	56*	-1
COc1ccc(C(=O)c2cc(OC)c(OC)c(OC)c2)cc1OC	i	·	·	·	·	·	·	·
O=C(Nc1cnccn1)Nc1ccccc1F	i	i	1	-4	-14	2	·	·
N#Cc1c(=O)c2nc(NCCCO)ncc2n2c(=O)c3ccccc3[nH]c12	i	i	-25	20*	4	5	17*	1
Oc1ccc[n+](CCCCC[n+]2cccc(O)c2)c1	i	i	5	-2	0	2	·	·
CSCCC(NC(=O)COc1ccccc1)C(=O)N(C)CC(=O)Nc1c(C)cccc1C (stereo unspecified)	i	i	·	21*	0	0	-5	-4
O=C1C=CC(=O)N1CCCCCCCCCCN1C(=O)C=CC1=O	i	·	·	·	·	·	·	·
C=CCn1c(SCC(=O)N2CCOCC2)nnc1C(C)NC(=O)c1ccccc1 (stereo unspecified)	i	i	-10	-4	16	-3	·	·
N#CCC(=O)N/N=C/c1cc(Br)ccc1OCc1cccc2ccccc12	i	i	-22	21*	-32	3	-1	1
CCCOc1ccc(-c2c(C(=O)N/N=C/c3cccnc3)nnn2-c2nonc2N)cc1	i	i	-16	27*	-5	2	21*	-5
CCOC(=O)c1c(C)[nH]c(C(=O)OCC(=O)NCc2ccccc2)c1C	i	·	·	·	3	·	·	·
CN1CCN(C(c2ccc(C(F)(F)F)cc2)c2cc(Cl)c3cccnc3c2O)CC1 (stereo unspecified)	·	i	-2	21*	8	5	2	-3
O=c1cc(-c2ccc([N+](=O)[O-])cc2)nc2cc(-c3ccc(F)cc3)[nH]n12	i	i	-4	35*	31	0	34*	1
COc1cnc(-c2ccccn2)nc1Sc1ccc(F)cc1	i	i	-22	43*	34	7	51*	0
SMILES	TMEM16A act	ANO1 block	DNA FID counter	PP1 inh	PREPL inhibitor	PP5 inh	PP1 confirm	PP5 counter
S=C(Nc1ccc(Oc2ccccc2)cc1)NC1CCCCC1	i	i	-5	0	5	1	·	·
Cc1noc(C)c1C(=O)Nc1ccccc1C(=O)NCCc1ccccc1	i	i	-25	21*	5	4	0	-2
Cc1ccc(C(c2ccc(C)c(C)c2)C(O)C2OC(=O)C(O)C2O)cc1C (stereo unspecified)	i	·	·	·	·	·	·	·
Cc1cccc(N2C(=O)C(O)=C(C(=O)c3cccs3)C2c2ccc(C(C)C)cc2)n1 (stereo unspecified)	i	i	-35	23*	10	-1	19*	-3
Cc1ccc(S(=O)(=O)CCC(=O)Nc2nc(-c3ccccn3)cs2)cc1	i	·	·	27*	7	2	40*	2
O=C(CCc1ccccc1)NNC(=O)COc1ccccc1Cl	i	i	-15	-4	6	2	·	·
Cc1ccc(NC(=O)CN(C)C(=O)c2ccc(NS(=O)(=O)c3cccc([N+](=O)[O-])c3)cc2)cc1	i	·	·	·	29	·	·	·
CCC(C)(C)c1ccc(OCCCC[n+]2cccc(C)c2C)c(C(C)(C)CC)c1	i	100*	26	20*	22	2	-3	1
O=C(Nc1nc2ccccc2n1CCN1CCCC1)C1CCCCC1	i	i	7	-4	-4	1	·	·
Cc1cc(C)nc(N/N=C/c2sccc2C)n1	i	i	-2	0	-3	3	·	·
CCC(=O)N1C(C(=O)O)CSC1c1ccc(OC)cc1 (stereo unspecified)	i	i	0	31*	1	-1	-2	-4
Cc1ccc(NC(=O)NCC2CCN(Cc3cccc(Cl)c3)CC2)c(Cl)c1	i	i	10	27*	0	2	-6	-3
